# Bioassay records deposited in PubChem BioAssay by several laboratories.
# Arbovirus anti – arbovirus infection inhibition | AID 1251 | inhibition, % at 10 µM | hit rate 0.37% among 200,000 | arbovirus infection cell-based antiviral screen; in the data active = inhibition above about 30%
# WT yeast gro inh – growth inhibition of WT yeast, mitochondrial fusion screen; mitochondrial fusion phenotypic screen, WT strain; inhibition, % at 10 µM; hit rate 2.1% among 190,000; in the data active = inhibition above about 58%; tested in S. cerevisiae
# L major viab – inhibitors of Leishmania major promastigote growth | hit rate 9% among 200,000 | Leishmania major promastigotes, resazurin fluorescence viability | inhibition, % at 10 µM; in the data active = inhibition above about 50%;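 also: promastigotes grown with compound for 44 hours at 28 °C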
# CHOP inh – inhibitors of CHOP induction in ER stress response; CHO-K1 CHOP-promoter luciferase, tunicamycin-induced, 15-18 h; inhibition, % at 10 µM; hit rate 3.8% among 220,000;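 active = compounds that reduced the stress-induced luciferase reporter signal by more than about 70% of percent inhibition, limit read from the data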;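 also: 0% = tunicamycin plus vehicle and 100% = wells without tunicamycin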
# Active calls of the source: *; . = not tested or not shown. The list is not random: actives were taken first. Their share in the collection is about 12%.
SMILES,Arbovirus anti,WT yeast gro inh,L major viab,CHOP inh
CN1CCN(c2ncnc3c2[nH]c2ccc(F)cc23)CC1,17,12,13,13
Cc1ccc(N=C2SCCCN2C(=O)c2ccco2)cc1Cl,3,14,39,80*
Cc1noc(C)c1C(=O)N1CCC2(CC1)Oc1ccc(F)cc1C(=O)C21CC(c2ccc(Cl)cc2)=NO1 (centres undefined),.,.,.,10
Cc1ccccc1COCCN1CCN(S(=O)(=O)c2ccccc2)CCC1=O,.,.,.,-5
CCN(CC)S(=O)(=O)c1ccc(OC)c(NC(=O)Cn2cnc3c2c(=O)n(C)c(=O)n3C)c1,-8,-9,3,20
O=C1CC(N2CCN(S(=O)(=O)c3cccc(C(F)(F)F)c3)CC2)C(=O)N1Cc1ccccc1 (centres undefined),1,22,1,8
CCOCCCNC(=O)/C(C#N)=C/c1ccc(Cl)c([N+](=O)[O-])c1,-27,16,100*,-13
CC(=O)NC(CC(=O)Nc1nc(C)cs1)c1ccccc1 (centres undefined),6,3,6,0
O=C(O)c1ccc(-c2ccccc2)[nH]c1=O,.,.,.,8
CCCCC1=NN(C(=O)c2ccco2)C(O)(C(F)(F)F)C1 (centres undefined),-8,7,3,50
CN(C)CCCN(C(=O)CCc1ccccc1)c1nc2c(F)cccc2s1,-18,60*,41,7
COc1ccc2nc3ccccc3nc2c1NC(=O)c1ccc(Br)cc1,-11,-7,-6,79*
C(=N\Nc1nc2ccccc2[nH]1)/C1CCCCC1,-31,-2,68*,20
Fc1ccc(NC(=S)N2CCCC2)cc1,.,.,35,.
CCN1CCCC1CNC(=O)c1cc2c(-c3ccc(Cl)cc3)nn(C)c2s1 (centres undefined),-27,13,100*,52
O=C(O)CCCC(=O)Nc1nc2n(n1)C(c1ccc(F)cc1)CC(c1ccc(Cl)cc1)N2 (centres undefined),39*,14,-3,6
c1ccc(-n2ncc3c(NCc4cccnc4)ncnc32)cc1,9,5,61*,-2
O=C(/C=C/c1ccc(Cl)cc1Cl)N(Cc1ccccc1)C1CCS(=O)(=O)C1 (centres undefined),10,31,84*,29
O=C(Nc1nnc(-c2ccncc2)o1)c1ccccc1,4,-13,3,5
COc1ccc(/C=C/C(=O)c2ccc(O)cc2)cc1COc1ccc(F)cc1,-32,90*,97*,85*
O=C(Nc1nnc(SCC(=O)N2CCCc3ccccc32)s1)c1cccc2ccccc12,15,17,96*,50
Cc1cc(=O)oc2cc(OCc3ccc(C(=O)N4CCN(c5ccccc5)CC4)cc3)ccc12,4,37,65*,48
O=C(CN1C(=O)c2cccc3cccc(c23)C1=O)N1CCN(c2ccccn2)CC1,-6,6,48,23
C=CCc1cc(Cl)ccc1OCCNCCOC,-13,12,95*,18
O=C(/C=C/c1ccc(F)cc1)NNC(=O)CCN1CCN(Cc2ccccc2)CC1,-3,-17,54*,28
SMILES,Arbovirus anti,WT yeast gro inh,L major viab,CHOP inh
CC(=O)Oc1ccc2cc(-c3ccccc3)c(=O)oc2c1,.,.,.,3
O=C(CN1C(=O)NC(Cc2c[nH]c3ccccc23)C1=O)Nc1cccc(S(=O)(=O)N2CCCCCC2)c1 (centres undefined),-6,-13,64*,30
C=C(C)CN(CC)c1nc(N)c2c(N)nc3c(c2c1C#N)CC(=O)N3C12CC3CC(CC(C3)C1)C2,-28,21,90*,-3
COc1ccc(/C=C2\CCCC3C2=NN(C(=O)CSc2n[nH]c(N)n2)C3c2ccc(OC)cc2)cc1 (centres undefined),-4,-7,-1,23
CC(C)(c1ccccc1)c1ccc(OCCCNCCO)cc1,-37,92*,100*,53
CCN(CC)CC#CCC(O)(c1ccccc1)c1ccc(Br)cc1 (centres undefined),-16,10,46,19
CCCCOc1ccc(C(O)C(CN2CCOCC2)c2ccccc2)cc1 (centres undefined),.,.,.,55
c1ccc(-c2nnc3n2-c2ccccc2SC3)cc1,.,.,.,-8
S=C(NCc1ccccc1)NCc1cccc(CNC(=S)NCc2ccccc2)c1,-1,-8,85*,-14
COc1ccc(C(CCN)Cc2ccccc2)cc1 (centres undefined),-4,2,51*,12
c1ccc(CC2CCN(Cc3nc(-c4ccccc4)no3)CC2)cc1,-1,40,15,92*
COc1cc(C(=O)N2CCN(C/C=C/c3ccccc3)CC2)cc(OC)c1OC,0,-24,3,-11
Oc1ccccc1C1=Nc2nc3ccccc3n2C(c2ccccc2)C1 (centres undefined),6,12,91*,20
Cc1ccc2cc(C3CC(c4cccs4)=NN3S(C)(=O)=O)c(Cl)nc2c1 (centres undefined),.,.,.,11
CC(C)c1ccc(/C=N/Nc2cc(N3CCOCC3)nc(N3CCOCC3)n2)cc1,-11,28,15,24
CC/C(=N\NC(=O)c1ccc(-c2ccccc2)cc1)C12CC3CC(CC(C3)C1)C2,-22,-1,65*,24
CCC(=O)N1CCN(c2ccc(Cl)cc2NC(=O)Cc2ccc(Cl)cc2)CC1,-6,21,31,80*
CCOC(=O)C1CCN(CCC(=O)Nc2ccc(Cl)cc2)CC1,4,-13,91*,-15
CC(C)OC(=O)c1sc2nc(-c3ccccc3)ccc2c1N,13,29,-6,83*
COC(=O)Cn1ccc(N(C)C)c(C#N)c1=O,12,60*,-2,-4
CCCCc1cc(=O)oc2cc(O)cc(O)c12,-9,14,29,22
Cc1oc(-c2ccccc2Cl)nc1CN(Cc1ccccn1)C[C@@H]1CCC(=O)N1,-7,-15,-5,-9
COc1ccc(OC)c(-n2c(SCC(N)=O)nnc2-c2c[nH]c3ccccc23)c1,2,-14,-4,20
CCCn1nnnc1NC(=O)COc1ccc(Br)cc1,-2,18,-8,4
Cc1cccc(N2C(=O)CCC2=O)n1,3,7,-6,-8
SMILES,Arbovirus anti,WT yeast gro inh,L major viab,CHOP inh
O=C(CSc1ncnc2sc3c(c12)CCC3)Nc1ccccc1C(=O)O,.,.,.,11
CC(=O)Nc1nc(C)c(Oc2ccc(C)cc2)c(=O)[nH]1,.,.,.,2
Cc1ccc(CNc2ccc(O)cc2)cc1,0,27,99*,-49
O=C(NCc1ccco1)c1ccc(Cn2c(=O)c3sccc3n(Cc3cccc(F)c3)c2=O)cc1,8,-6,4,72*
O=C(NCc1ccc(F)cc1)C(=O)NCC1OCCN1S(=O)(=O)c1cccs1 (centres undefined),-1,-4,-3,58
Cc1[nH][nH]c(=O)c1C(c1ccc(-c2ccc(C(=O)O)cc2)o1)c1c(C)[nH][nH]c1=O,-10,-9,-6,-8
COc1cccc(/C(O)=C/c2nc3ccc(C(=O)NCCc4ccc(Cl)cc4)cc3[nH]c2=O)c1,-38,-9,2,83*
O=C(CCCOc1ccccc1)N1CCCCC1,2,-10,-5,6
CC(C)CC(C(=O)NC1CCCC1)N(Cc1cccs1)C(=O)c1snc(C(N)=O)c1N (centres undefined),-16,-6,93*,-5
